From publication PMC5540273 (PLoS ONE, 2017)

Legend:
Details in all cases: concentration: 1 μM, replicates: in singlicate; n = 1
[1] = tested on: T1, RSK2(Kin.Dom.2-C-terminal)
T1 construct: gene RPS6KA3

[2] = tested on: T2, RSK3(Kin.Dom.1-N-terminal)
T2 construct: gene RPS6KA2

[3] = tested on: T3, RSK3(Kin.Dom.2-C-terminal)
T3 construct: gene RPS6KA2

[4] = tested on: T4, RSK4(Kin.Dom.1-N-terminal)
T4 construct: gene RPS6KA6

[5] = tested on: T5, RSK4(Kin.Dom.2-C-terminal)
T5 construct: gene RPS6KA6

S6K1 = tested on: S6K1
SBK1 = tested on: SBK1
SGK2 = tested on: SGK2
SGK3 = tested on: SGK3
SGK = tested on: SGK
SIK2 = tested on: SIK2
SIK = tested on: SIK
SLK = tested on: SLK
SNARK = tested on: T6, SNARK
T6 construct: gene NUAK2

SNRK = tested on: SNRK
SRC = tested on: SRC
SRMS = tested on: SRMS
SRPK1 = tested on: SRPK1
SRPK2 = tested on: SRPK2
SRPK3 = tested on: SRPK3
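Note: KINOMEscan kinase panel screen.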

Cc1ccccc1-n1cnc2c(N)ncnc21 [SKF-97510]
%Inh [1]: 0%
%Inh [2]: 0%
%Inh [3]: 8%
%Inh [4]: 0%
%Inh [5]: 18%
%Inh (S6K1): 0%
%Inh (SBK1): 0%
%Inh (SGK2): 0%
%Inh (SGK3): 0%
%Inh (SGK): 0%
%Inh (SIK2): 0%
%Inh (SIK): 0%
%Inh (SLK): 100%
%Inh (SNARK): 0%
%Inh (SNRK): 0%
%Inh (SRC): 13%
%Inh (SRMS): 0%
%Inh (SRPK1): 0%
%Inh (SRPK2): 0%
%Inh (SRPK3): 0%

O=C(Nc1ccc2c(c1)OCO2)NC1CCN(c2ccnc(Nc3ccc(F)cc3)n2)C1 (stereo not shown) [GSK1379724]
%Inh [1]: 0%
%Inh [2]: 0%
%Inh [3]: 0%
%Inh [4]: 0%
%Inh [5]: 0%
%Inh (S6K1): 6%
%Inh (SBK1): 13%
%Inh (SGK2): 0%
%Inh (SGK3): 0%
%Inh (SGK): 0%
%Inh (SIK2): 0%
%Inh (SIK): 0%
%Inh (SLK): 10%
%Inh (SNARK): 0%
%Inh (SNRK): 0%
%Inh (SRC): 0%
%Inh (SRMS): 0%
%Inh (SRPK1): 0%
%Inh (SRPK2): 0%
%Inh (SRPK3): 5%

Cl.c1ccc(-c2n[nH]cc2-c2ccnc(-c3ccc(CN4CCOCC4)cc3)c2)nc1 [GW776245]
%Inh [1]: 22%
%Inh [2]: 0%
%Inh [3]: 0%
%Inh [4]: 13%
%Inh [5]: 49%
%Inh (S6K1): 0%
%Inh (SBK1): 0%
%Inh (SGK2): 0%
%Inh (SGK3): 0%
%Inh (SGK): 0%
%Inh (SIK2): 0%
%Inh (SIK): 23%
%Inh (SLK): 0%
%Inh (SNARK): 0%
%Inh (SNRK): 0%
%Inh (SRC): 15%
%Inh (SRMS): 0%
%Inh (SRPK1): 0%
%Inh (SRPK2): 0%
%Inh (SRPK3): 41%

Cc1cccc(-c2nc(-c3ccc(S(C)(=O)=O)cc3)sc2-c2ccnc(NCCc3ccccc3)c2)c1
%Inh [1]: 0%
%Inh [2]: 5%
%Inh [3]: 0%
%Inh [4]: 0%
%Inh [5]: 0%
%Inh (S6K1): 0%
%Inh (SBK1): 0%
%Inh (SGK2): 2%
%Inh (SGK3): 0%
%Inh (SGK): 0%
%Inh (SIK2): 11%
%Inh (SIK): 7%
%Inh (SLK): 7%
%Inh (SNARK): 0%
%Inh (SNRK): 7%
%Inh (SRC): 0%
%Inh (SRMS): 0%
%Inh (SRPK1): 0%
%Inh (SRPK2): 23%
%Inh (SRPK3): 0%

CC1=C(C(=O)Nc2cc3cn[nH]c3cc2F)C(c2ccc(C(F)(F)F)cc2)CC(=O)N1 (stereo not shown) [GSK429286]
%Inh [1]: 0%
%Inh [2]: 22%
%Inh [3]: 0%
%Inh [4]: 0%
%Inh [5]: 18%
%Inh (S6K1): 14%
%Inh (SBK1): 22%
%Inh (SGK2): 4%
%Inh (SGK3): 4%
%Inh (SGK): 0%
%Inh (SIK2): 0%
%Inh (SIK): 0%
%Inh (SLK): 1%
%Inh (SNARK): 80%
%Inh (SNRK): 0%
%Inh (SRC): 0%
%Inh (SRMS): 0%
%Inh (SRPK1): 0%
%Inh (SRPK2): 0%
%Inh (SRPK3): 0%

O=C(O)COc1ncnc2cc(-c3ccc4[nH]ncc4c3)sc12
%Inh [1]: 0%
%Inh [2]: 26%
%Inh [3]: 29%
%Inh [4]: 23%
%Inh [5]: 15%
%Inh (S6K1): 0%
%Inh (SBK1): 45%
%Inh (SGK2): 9%
%Inh (SGK3): 35%
%Inh (SGK): 4%
%Inh (SIK2): 0%
%Inh (SIK): 8%
%Inh (SLK): 0%
%Inh (SNARK): 13%
%Inh (SNRK): 11%
%Inh (SRC): 0%
%Inh (SRMS): 8%
%Inh (SRPK1): 0%
%Inh (SRPK2): 0%
%Inh (SRPK3): 1%

COc1ccc(CNC(=O)NC2CCN(c3ccnc(Nc4cc(OC)c(OC)c(OC)c4)n3)C2)cc1 (stereo not shown) [GSK1379748]
%Inh [1]: 15%
%Inh [2]: 0%
%Inh [3]: 21%
%Inh [4]: 0%
%Inh [5]: 5%
%Inh (S6K1): 0%
%Inh (SBK1): 0%
%Inh (SGK2): 0%
%Inh (SGK3): 0%
%Inh (SGK): 0%
%Inh (SIK2): 0%
%Inh (SIK): 0%
%Inh (SLK): 0%
%Inh (SNARK): 25%
%Inh (SNRK): 0%
%Inh (SRC): 14%
%Inh (SRMS): 0%
%Inh (SRPK1): 11%
%Inh (SRPK2): 31%
%Inh (SRPK3): 0%

Cc1cccc(-c2cc(Nc3ccncc3)c3ccccc3n2)n1 [GSK223675]
%Inh [1]: 0%
%Inh [2]: 5%
%Inh [3]: 10%
%Inh [4]: 0%
%Inh [5]: 21%
%Inh (S6K1): 0%
%Inh (SBK1): 3%
%Inh (SGK2): 0%
%Inh (SGK3): 0%
%Inh (SGK): 0%
%Inh (SIK2): 0%
%Inh (SIK): 0%
%Inh (SLK): 0%
%Inh (SNARK): 0%
%Inh (SNRK): 0%
%Inh (SRC): 0%
%Inh (SRMS): 0%
%Inh (SRPK1): 5%
%Inh (SRPK2): 0%
%Inh (SRPK3): 0%

CN(C)CCN(C)C(=O)c1cc(-c2ccncc2)c(-c2ccc(Cl)c(O)c2)o1.Cl.Cl [SB-710397]
%Inh [1]: 29%
%Inh [2]: 8%
%Inh [3]: 0%
%Inh [4]: 0%
%Inh [5]: 76%
%Inh (S6K1): 15%
%Inh (SBK1): 23%
%Inh (SGK2): 9%
%Inh (SGK3): 0%
%Inh (SGK): 0%
%Inh (SIK2): 0%
%Inh (SIK): 0%
%Inh (SLK): 91.7%
%Inh (SNARK): 0%
%Inh (SNRK): 0%
%Inh (SRC): 11%
%Inh (SRMS): 0%
%Inh (SRPK1): 0%
%Inh (SRPK2): 18%
%Inh (SRPK3): 0%

Cc1cc(N2Cc3ccccc3C2)nc(Nc2ccc(S(=O)(=O)N3CCOCC3)cc2)n1.Cl [GSK1669917]
%Inh [1]: 0%
%Inh [2]: 0%
%Inh [3]: 7%
%Inh [4]: 0%
%Inh [5]: 1%
%Inh (S6K1): 2%
%Inh (SBK1): 16%
%Inh (SGK2): 0%
%Inh (SGK3): 9%
%Inh (SGK): 0%
%Inh (SIK2): 0%
%Inh (SIK): 0%
%Inh (SLK): 0%
%Inh (SNARK): 10%
%Inh (SNRK): 0%
%Inh (SRC): 0%
%Inh (SRMS): 0%
%Inh (SRPK1): 0%
%Inh (SRPK2): 0%
%Inh (SRPK3): 0%

COc1ccccc1CNC(=O)c1cc(C(=O)c2ccccc2C)c[nH]1 [GSK364507]
%Inh [1]: 0%
%Inh [2]: 4%
%Inh [3]: 0%
%Inh [4]: 0%
%Inh [5]: 0%
%Inh (S6K1): 11%
%Inh (SBK1): 16%
%Inh (SGK2): 1%
%Inh (SGK3): 0%
%Inh (SGK): 0%
%Inh (SIK2): 0%
%Inh (SIK): 14%
%Inh (SLK): 5%
%Inh (SNARK): 0%
%Inh (SNRK): 0%
%Inh (SRC): 0%
%Inh (SRMS): 0%
%Inh (SRPK1): 26%
%Inh (SRPK2): 0%
%Inh (SRPK3): 0%
